Assay outcomes as filed in PubChem BioAssay.
DAX1 inh-1 – DAX1 (NR0B1) inhibitors, primary screen, cell-based, HEK293, Gal4-DAX1, luciferase luminescence. Nuclear receptor subfamily 0 group B member 1 (Homo sapiens), P51843. HEK293 Gal4-DAX1 luciferase reporter. inhibition, % at 6.75 µM. 340,000 tested, 0.99% active. AID 504766, 2011;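 active = inhibition above the mean over all tested compounds plus 3 SD, cut at about 4.2% in these data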;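 note: inhibition shows as a rise in luminescence from relieved DAX1 repression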
Target sequence (P51843 207-470 limits assumed): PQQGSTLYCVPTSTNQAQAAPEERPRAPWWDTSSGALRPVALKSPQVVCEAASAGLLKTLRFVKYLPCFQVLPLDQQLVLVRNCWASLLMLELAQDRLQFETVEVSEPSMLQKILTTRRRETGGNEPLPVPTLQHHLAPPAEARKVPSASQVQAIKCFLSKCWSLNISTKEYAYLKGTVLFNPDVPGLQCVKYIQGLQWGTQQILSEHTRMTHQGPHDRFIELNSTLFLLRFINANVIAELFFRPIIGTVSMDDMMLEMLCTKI
hcDAF12 agonist – H. contortus DAF-12 nuclear receptor activators, primary screen, cell-based, luminescence, HEK293, lit1-tk-luc reporter | 370,000 tested, 1.4% active | activation, % at 6.8 µM | HEK293 hcDAF-12 lit1-tk-luc reporter; 0% DMSO, 100% Δ7-dafachronic acid | AID 652067, 2013;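 active = activation above the mean of all tested compounds plus 3 SD, cut at about 5.5% in these data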
ssDAF12 agonist – S. stercoralis DAF-12 nuclear receptor activators, primary screen, cell-based, luminescence, HEK293, GRIP1 co-expression, lit1-tk-luc; Nuclear hormone receptor DAF-12 (Strongyloides stercoralis); HEK293 ssDAF-12/GRIP1 lit1-tk-luc reporter; % of 3 µM dafachronic acid response; activation, % at 6.8 µM; 370,000 tested, 1% active; AID 652126, 2013;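 active = activation above the mean over all tested compounds plus 3 SD, cut at about 0.9% in these data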
DAX1 inh-2 – DAX1 (NR0B1) inhibitors on StAR promoter, primary screen, cell-based, luminescence, SF-1 (NR5A1), full-length DAX-1; AID 652010, 2013; HEK293T StAR-luciferase reporter, SF-1/DAX-1 repression relief; inhibition, % at 6.8 µM; 370,000 tested, 1.1% active;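 active = inhibition above the mean over all tested compounds plus 3 SD, cut at about 3.6% in these data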;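 note: higher inhibition means more luminescence from relief of DAX-1 repression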
hgDAF-12 ag – H. glycines DAF-12 receptor agonists, primary screen, cell-based, luminescence, HEK293, GAL4 fusion, UAS-luciferase | Nuclear hormone receptor DAF-12 (Heterodera glycines), GAL4 fusion | HEK293 GAL4-hgDAF12 UAS-luciferase reporter, agonist luminescence; normalized to butyrate control | AID 687014, 2013 | activation, % at 6.8 µM | 370,000 tested, 1.8% active;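 active = activation above a cutoff set at the mean of all screened compounds plus 3 SD, cut at about 10% in these data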
Numbers stand for hits. This is a sample that favours compounds with a hit; in the whole collection about 4.1% have one here.

For CC1=NCCc2c1[nH]c1ccccc21 the results were DAX1 inh-1 inactive, hcDAF12 agonist 6.3, ssDAF12 agonist 1.0, DAX1 inh-2 inactive and hgDAF-12 ag inactive.
`CCCCn1c(=O)c(C(=O)NCCc2ccccc2)c(O)c2ccccc21` gave DAX1 inh-1 5.1, hcDAF12 agonist inactive, ssDAF12 agonist inactive, DAX1 inh-2 inactive and hgDAF-12 ag inactive.
`COc1ccc2cc(C(=O)C3CCCN(C4CCOCC4)C3)ccc2c1` (stereo not drawn) gave DAX1 inh-1 inactive, hcDAF12 agonist inactive, ssDAF12 agonist inactive, DAX1 inh-2 4.4 and hgDAF-12 ag inactive.
`NC(Cc1ccc(Cl)cc1)c1csc(Nc2ccccn2)n1` (stereo not drawn) gave hcDAF12 agonist inactive, ssDAF12 agonist inactive, DAX1 inh-2 inactive and hgDAF-12 ag inactive.
`CN(C)c1ccc(/C=C2\C(=O)NC(=O)N(CCc3ccc(F)cc3)C2=O)cc1` gave DAX1 inh-1 5.5, hcDAF12 agonist inactive, ssDAF12 agonist inactive, DAX1 inh-2 inactive and hgDAF-12 ag inactive.
`COc1ccc(-c2nn(CCC#N)cc2C(=O)Nc2ccccc2Br)cc1` gave DAX1 inh-1 inactive, hcDAF12 agonist inactive, ssDAF12 agonist inactive, DAX1 inh-2 inactive and hgDAF-12 ag inactive.
For COc1ccc(-n2nc(C(=O)NCC(=O)N3CCC4(CC3)OCCO4)c3ccccc3c2=O)cc1 the results were DAX1 inh-1 inactive, hcDAF12 agonist 5.8, ssDAF12 agonist inactive, DAX1 inh-2 inactive and hgDAF-12 ag inactive.
`CCOC(=O)[C@]12Cc3cc(OC)ccc3[C@H]1N(Cc1ccccc1)C(=O)c1cc(OC)ccc12` gave hcDAF12 agonist inactive, ssDAF12 agonist inactive, DAX1 inh-2 inactive and hgDAF-12 ag inactive.
O=C(Nc1ccccc1)N1Cc2cc(Br)ccc2-n2nncc2C1 was read as hcDAF12 agonist inactive, ssDAF12 agonist inactive, DAX1 inh-2 inactive and hgDAF-12 ag inactive.
CC(C)C1C(C#N)=C(N)Oc2c1c(=O)oc1ccccc21 (stereo not drawn) was read as DAX1 inh-1 inactive, hcDAF12 agonist inactive, ssDAF12 agonist inactive, DAX1 inh-2 4.0 and hgDAF-12 ag inactive.
For C/C(=N\NC(=S)Nc1ccccc1)c1c(O)n(C)c(=O)n(C)c1=O the results were DAX1 inh-1 inactive, hcDAF12 agonist inactive, ssDAF12 agonist inactive, DAX1 inh-2 inactive and hgDAF-12 ag 10.8.
COc1ccc(-c2nn(CCC#N)cc2C(=O)Nc2ccccc2Br)cc1[N+](=O)[O-] was read as DAX1 inh-1 4.9, hcDAF12 agonist inactive, ssDAF12 agonist inactive, DAX1 inh-2 inactive and hgDAF-12 ag inactive.
Cc1cccc2nc(-c3ccccc3)c(-c3ccc(CN4CCC(n5c(=O)[nH]c6cc(Cl)ccc65)CC4)cc3)nc12 was read as hcDAF12 agonist inactive, ssDAF12 agonist inactive, DAX1 inh-2 inactive and hgDAF-12 ag inactive.
Nc1c2c(nc3ccccc13)CCN(Cc1ccccc1)C2 was read as DAX1 inh-1 inactive, hcDAF12 agonist 6.1, ssDAF12 agonist inactive, DAX1 inh-2 inactive and hgDAF-12 ag inactive.
For OC1CN2CCCC(O)C2C1O (stereo not drawn) the results were hcDAF12 agonist inactive, ssDAF12 agonist inactive, DAX1 inh-2 inactive and hgDAF-12 ag inactive.
Screening N#CC1=C(N)Oc2c(c(=O)oc3ccccc23)C1c1ccncc1 (stereo not drawn) returned DAX1 inh-1 inactive, hcDAF12 agonist inactive, ssDAF12 agonist inactive, DAX1 inh-2 inactive and hgDAF-12 ag inactive.
`COCCNC(=O)CN1C(=O)CN=C(c2ccccc2)c2ccccc21` gave DAX1 inh-1 4.5, hcDAF12 agonist inactive, ssDAF12 agonist inactive, DAX1 inh-2 inactive and hgDAF-12 ag inactive.
Screening Cc1ccc(/C=C2\C(=O)NC(=S)N(c3ccc(F)cc3)C2=O)s1 returned DAX1 inh-1 inactive, hcDAF12 agonist inactive, ssDAF12 agonist inactive, DAX1 inh-2 4.0 and hgDAF-12 ag inactive.
OC(CN1CCOCC1)c1csc2ccccc12 (stereo not drawn) was read as DAX1 inh-1 inactive, hcDAF12 agonist inactive, ssDAF12 agonist inactive, DAX1 inh-2 inactive and hgDAF-12 ag inactive.
`CCCC1C(C#N)=C(N)Oc2c1c(=O)oc1ccccc21` (stereo not drawn) gave DAX1 inh-1 4.6, hcDAF12 agonist inactive, ssDAF12 agonist inactive, DAX1 inh-2 inactive and hgDAF-12 ag inactive.
For c1ccc2c(CNC3CCCCCC3)c[nH]c2c1 the results were DAX1 inh-1 inactive, hcDAF12 agonist 5.7, ssDAF12 agonist inactive, DAX1 inh-2 inactive and hgDAF-12 ag inactive.
CN(C)C(=O)Oc1ccc(OCc2nc3ccccc3[nH]2)cc1 was read as DAX1 inh-1 inactive, hcDAF12 agonist inactive, ssDAF12 agonist inactive, DAX1 inh-2 inactive and hgDAF-12 ag 11.1.
`CC1OC(OC2C(O)CC(OC3C(O)CC(OC4CCC5(C)C(CCC6C5CCC5(C)C(C7=CC(=O)OC7)C(O)CC65O)C4)OC3C)OC2C)CC(O)C1O` (stereo not drawn) gave DAX1 inh-1 inactive, hcDAF12 agonist inactive, ssDAF12 agonist inactive, DAX1 inh-2 16.4 and hgDAF-12 ag inactive.
For Cc1ccc(-n2c(O)c(C=NCc3ccccn3)c(=O)[nH]c2=S)cc1 the results were DAX1 inh-1 5.1, hcDAF12 agonist inactive, ssDAF12 agonist inactive, DAX1 inh-2 inactive and hgDAF-12 ag inactive.
Screening O=C(CN1CCCCC1)c1ccc2c(c1)OCO2 returned DAX1 inh-1 5.6, hcDAF12 agonist inactive, ssDAF12 agonist inactive, DAX1 inh-2 inactive and hgDAF-12 ag inactive.
O=C1NC(=O)N(CCC2=CCCCC2)C(=O)/C1=C/c1ccc(O)cc1 was read as DAX1 inh-1 inactive, hcDAF12 agonist inactive, ssDAF12 agonist inactive, DAX1 inh-2 inactive and hgDAF-12 ag inactive.
`Cc1cc(C(=O)Nc2ccc3c(c2)OCCO3)nn1C(C)(C)C` gave DAX1 inh-1 5.7, hcDAF12 agonist inactive, ssDAF12 agonist inactive, DAX1 inh-2 inactive and hgDAF-12 ag inactive.
`O=C(O)C(Br)Br` gave hcDAF12 agonist inactive, ssDAF12 agonist inactive, DAX1 inh-2 inactive and hgDAF-12 ag inactive.
CN(C)C(=O)Oc1ccc(OC(=O)N(C)C)cc1 was read as DAX1 inh-1 inactive, hcDAF12 agonist inactive, ssDAF12 agonist inactive, DAX1 inh-2 inactive and hgDAF-12 ag inactive.
Screening O=[N+]([O-])c1cccc(CN2CCN(Cc3ccc(Br)cc3)CC2)c1 returned DAX1 inh-1 inactive, hcDAF12 agonist inactive, ssDAF12 agonist inactive, DAX1 inh-2 inactive and hgDAF-12 ag inactive.
CCC(=O)Nc1cc(C(=O)N2CCC3(CC2)OCCO3)ccc1S(=O)(=O)c1ccc(C)cc1 was read as DAX1 inh-1 inactive, hcDAF12 agonist inactive, ssDAF12 agonist inactive, DAX1 inh-2 inactive and hgDAF-12 ag inactive.
